Test results taken from PubChem BioAssay (EPA / NIEHS).
Inconclusive results are not listed. Active and inactive are the calls of the source. The calls were made as follows: active = hit-call score of the fitted dose curve at least 0.9, where 1 is the maximum; inconclusive = response in the unintended direction; inactive = score below 0.9.

Assay: CCTE_Simmons_CellTiterGLO_HEK293T: Viability Assessment in CCTE's Assays for Thyroperoxidase (TPO) Inhibition, Simmons Lab (AID 2283665);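 as to AC50: cells exposed to compound for 24 h before readout; actives reduce ATP signal below DMSO vehicle meaning cytotoxicity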
Description: CCTE_Simmons_CellTiterGLO_HEK293T is a cell-based, single-readout assay that uses HEK293T, a human kidney cell line, with measurements taken at 24 hours after chemical dosing in a 384-well plate.CCTE_Simmons_CellTiterGLO_HEK293T is the assay component measured from the CCTE_Simmons_CellTiterGLO_HEK293T assay. It is designed to make measurements of ATP content, a form of viability reporter, as detected with bioluminescence signals by Luciferase-coupled ATP quantitation technology. This is a secondary cytotoxicity assay to CCTE_Simmons_AUR_TPO to estimate a cellular tolerance limit.Data from the assay component CCTE_Simmons_CellTiterGLO_HEK293T was analyzed at the endpoint, CCTE_Simmons_CellTiterGLO_HEK293T, in the positive analysis fitting direction relative to DMSO as the negative control and baseline of activity. Using a type of viability reporter, measures of ATP content for loss-of-signal activity can be used to understand the viability. This assay was run in parallel with aeid 1508 as a means of indicating the range of chemical cytotoxicity or reactivity. To generalize the intended target to other relatable targets, this assay endpoint is annotated to the cell cycle intended target family, where the subfamily is cytotoxicity.
Human HEK293T cells (GenHunter; Nashville, Tennessee) were seeded overnight in 384-well, solid white assay plates (Greiner, BioExpress) at a density of 10 000 cells per well in 65 ul Dulbecco's Modified Eagle Medium (Life Technologies; Carlsbad, California) supplemented with 1% fetal bovine serum (HyClone; Logan, Utah). Test compounds were administered using the HDRT as described earlier to achieve a 0.5% final DMSO concentration. Cells were then incubated at 37C for 24 hr in a humidified 5% CO2 incubator. Cell Titer Glo (Promega; Madison, WI) reagent (25 ul) was then added by the BioTek MicroFlo and microplates were incubated at room temperature in the dark for 20min. Plates were read on a plate reader (FLUOStar Optima) using an endpoint luminescence protocol (top read). Three biological replicates of technical singles were run for every chemical concentration tested. A titrated range of DCNQ served as a positive control on each plate of the cytotoxicity screening assay.Test chemicals were administered as a titrated series of 8 concentrations from 5 nM up to 87.5 uM [final] for 24 hours prior to single endpoint detection. Three biological replicates of technical singles were run for every chemical concentration tested. Dimethylsulfoxide [DMSO] was used as the vehicle control. Dichlone [DCNQ] was used as the positive control and was administered as a titrated series of 8 concentrations from 1 nM up to 100 uM [final].

Row | Compound | outcome | AC50
1 | O=C1O[C@H]([C@@H](O)CO)C(O)=C1O | inactive | –
2 | Oc1ccc2ccccc2c1 | inactive | –
3 | CCCCCCCCOC(=O)c1cc(O)c(O)c(O)c1 | – | 7.69 µM (active)
4 | Cc1c2ccccc2c(C)c2c1ccc1ccccc12 | – | 17.2 µM (active)
5 | Oc1ccccc1 | inactive | –
6 | C[C@]12CC[C@@H]3c4ccc(O)cc4CC[C@H]3[C@@H]1CC[C@H]2O | inactive | –
7 | CCN(Cc1cccc(S(=O)(=O)O)c1)c1ccc(C(=C2C=CC(=[N+](CC)Cc3cccc(S(=O)(=O)O)c3)C=C2)c2ccccc2S(=O)(=O)[O-])cc1 | – | 4.21 µM (active)
8 | CN(C[C@@H](CC[N+]12CCC(C3CCCCC3)(CC1)CC2)c1ccc(Cl)c(Cl)c1)C(=O)c1cc(C(F)(F)F)cc(C(F)(F)F)c1 | – | 9.54 µM (active)
9 | NCc1cccc(C2CCN(C(=O)c3ccc(C#Cc4ccccc4F)o3)CC2)c1 | – | 9.98 µM (active)
10 | CCCCCc1ccc(N)cc1 | – | 26.7 µM (active)
11 | O=C(Nc1ccc(Cl)cc1)Nc1ccc(Cl)c(Cl)c1 | – | 1.73 µM (active)
12 | OC12N=C(c3ccccc3)SC1Cc1cc(Cl)ccc12 (centres undefined) | – | 29.7 µM (active)
13 | CO[C@H]1/C=C/O[C@@]2(C)Oc3c(C)c(O)c4c(O)c(c(/C=N/N5CCN(C)CC5)c(O)c4c3C2=O)NC(=O)/C(C)=C\C=C\[C@H](C)[C@H](O)[C@@H](C)[C@@H](O)[C@@H](C)[C@H](OC(C)=O)[C@@H]1C | inactive | –
14 | COc1cc(C(=O)NC2CCN(C)CC2)ccc1Nc1ncc2c(n1)N(C1CCCC1)CC(F)(F)C(=O)N2C | – | 15.3 µM (active)
15 | O=C(O)Cc1cc(I)c(Oc2ccc(O)c(I)c2)c(I)c1 | inactive | –
16 | CCCOC(=O)c1cc(O)c(O)c(O)c1 | – | 22.6 µM (active)
17 | CC(C)(c1cc(Br)c(O)c(Br)c1)c1cc(Br)c(O)c(Br)c1 | – | 14.7 µM (active)
18 | CC(=O)N1CCN(c2ccc(OC[C@H]3CO[C@](Cn4ccnc4)(c4ccc(Cl)cc4Cl)O3)cc2)CC1 | – | 1.26 µM (active)
19 | O=C1CCC(C2CCCCC2)CC1 | – | 43.8 µM (active)
20 | CN(C)c1ccc(C(=C2C=CC(=[N+](C)C)C=C2)c2ccc(N(C)C)cc2)cc1 | – | 0.955 µM (active)
21 | CC(C)(C)c1csc(-c2cc3cc(OCc4ccccc4CC(=O)O)ccc3o2)n1 | – | 22.4 µM (active)
22 | CC/C(=C(/CC)c1ccc(O)cc1)c1ccc(O)cc1 | – | 8.59 µM (active)
23 | CCOC(=O)O[C@H](C)OC(=O)c1ccc2c(c1)cc(C(=O)NC1CCN(C(C)C)CC1)n2Cc1cc(-c2ccc(Cl)s2)on1 | – | 2.11 µM (active)
24 | CC(C)(C)c1cc(/C=C2\SC(N)=NC2=O)cc(C(C)(C)C)c1O | – | 8.58 µM (active)
